Results as given in ChEMBL document CHEMBL3988442, “University of Dundee, Small-Polar-MMV Screening Library” (2021).

Experiments:
[1] = biological target: T1, Aspartate--tRNA(Asp/Asn) ligase (Mycobacterium tuberculosis (strain ATCC 25618 / H37Rv)) (UniProt P9WFW3); experiment: Assay for Asp RNA synthetase-1 from Mycobacterium tuberculosis; type: functional; design: scale not given: direction of the effect not stated beside the values; details: 30 µM; also: in the data most compounds retested in dose-response had high values
T1 sequence (whole entry): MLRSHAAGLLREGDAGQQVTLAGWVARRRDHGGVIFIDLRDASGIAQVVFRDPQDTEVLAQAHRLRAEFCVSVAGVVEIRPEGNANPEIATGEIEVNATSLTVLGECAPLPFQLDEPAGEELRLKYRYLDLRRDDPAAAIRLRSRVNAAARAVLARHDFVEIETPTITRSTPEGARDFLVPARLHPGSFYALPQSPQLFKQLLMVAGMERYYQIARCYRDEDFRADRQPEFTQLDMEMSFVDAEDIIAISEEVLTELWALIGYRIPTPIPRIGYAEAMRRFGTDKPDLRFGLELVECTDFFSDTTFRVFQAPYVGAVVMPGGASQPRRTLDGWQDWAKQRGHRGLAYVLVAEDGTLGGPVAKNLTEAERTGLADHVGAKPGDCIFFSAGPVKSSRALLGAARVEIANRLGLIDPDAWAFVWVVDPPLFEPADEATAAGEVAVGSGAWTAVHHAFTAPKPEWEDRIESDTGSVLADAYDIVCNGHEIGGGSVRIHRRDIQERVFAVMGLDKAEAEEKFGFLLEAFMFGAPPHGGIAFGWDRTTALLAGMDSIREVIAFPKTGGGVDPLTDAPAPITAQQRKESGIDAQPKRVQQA

[2] = biological target: Shiga toxin 2 (Escherichia coli O157:H7) (UniProt P09385+P09386); experiment: E. coli 0.157:H7 Shiga Toxin SOP - stx2 screening assay; type: functional; design: scale not given: direction of the effect not stated beside the values; details: 30 µM

SMILES | Percent Effect [1] [%] | Percent Effect [2] [%]
Cc1csc(N2CCN(C(=O)CCNc3ncccn3)CC2)n1 | 1.38 | 21.6
Cc1nc(N2CCN(C(=O)c3ccsc3)CC2)c2cnn(C)c2n1 | 5.51 | 0.569
Cn1c(CNc2c(F)cccc2-n2cccn2)cc(=O)n(C)c1=O | -0.864 | 0.236
Cc1cc(C(=O)N2C[C@@H]3COC[C@]3(COCc3cccnc3)C2)no1 | 0.918 | -6.54
Cc1nc(NCc2ccc(C)o2)cc(C(=O)N2CCOCC2)n1 | 12.5 | -16.9
O=C(c1ccc(F)c(F)c1)N1CCCC1CN1CCCC1 (stereo unspecified) | -3.65 | -41.7
Cc1nn2c(N3CCC(O)C3)cc(-c3ccccc3)nc2c1C (stereo unspecified) | -2.73 | -33.6
CC(C)N(C)Cc1cnc2n1CCN(CCc1ccccc1)C2 | 0.605 | -27.2
c1cnc(-c2nc(CN3CCC(c4ccn[nH]4)CC3)cs2)nc1 | -0.495 | -11.4
CCNC(=O)[C@@H]1C[C@H](NC(=O)Cc2ccsc2)CN1Cc1ccc(C)o1 | -0.518 | 18.7
CC(C)C(Sc1nnnn1C1CC1)C(=O)NCc1cccnc1 (stereo unspecified) | -3.1 | -4.91
Cc1cnn(CC2CCCN2Cc2cc(=O)n3cccc(C)c3n2)c1 (stereo unspecified) | 3.68 | 8
COCCN1CCc2cc(C(=O)N(C)C)c(NC(C)C)nc2CC1 | -1.31 | -20
CCOCC(O)CN1CCN(C(=O)c2ccnc(N(C)C)c2)CC1 (stereo unspecified) | -2.58 | -13.4
Cc1ccc2c(n1)N(Cc1cccnc1)CCN(C(=O)C1CCC1)C2 | 14.8 | -15.2
O=C(NCc1cccs1)[C@H]1CC[C@@H]2[C@@H](CCN2c2ncccn2)O1 | 3.22 | -3.66
CCN1CCN(CC(O)c2ccc(OC(F)(F)F)cc2)CC1 (stereo unspecified) | 5.22 | -5.3
CC(=O)N1CCC(C(=O)N(C)[C@@H]2CCC[C@@H](N3CCCC3)[C@@H]2O)CC1 | 1.35 | -6.16
CCn1cnnc1CNC(=O)c1cc(Cl)ccc1O | 3.77 | -19.6
COc1ccccc1CCN(C)C(=O)NC(C)c1nncn1C (stereo unspecified) | -4.13 | 1.17
CC(O)CNCc1ccc(OCc2ccc3c(c2)OCCO3)cc1 (stereo unspecified) | 1.08 | -37.4
CN(Cc1noc(C2CC2)n1)C1CCN(Cc2ccncc2)C1 (stereo unspecified) | -0.189 | -32.1
CCOCCCn1c(NC(=O)c2scnc2C)nc2ccccc21 | -5.62 | -30.2
CN(CC1(O)CCCCC1)C1CCCN(Cc2noc(C3CC3)n2)C1 (stereo unspecified) | -2.39 | 23.8
Cc1ccc(NC(=O)N2CCOC(C)C2)cc1Cl (stereo unspecified) | 0.866 | 1.77
COc1ccc(CN(C)Cc2nc3c(cnn3C)c(=O)[nH]2)cc1OC | -3.27 | -8.89
COc1ccc(CN2CCCC(Nc3cccc(F)c3)C2)cc1O (stereo unspecified) | 5.06 | 5.84
N#Cc1ccc(C(=O)N2CC[C@H]3[C@@H]2CCC(=O)N3c2cccnc2)cc1 | 2.4 | -9.02
